Values without a mark were called inactive.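 Rule for the calls: active = MAPPIT score above the 99th percentile of random reference set scores in the same batch; inactive = at or below it.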
Experiments:
Assay in all cases: MAPPIT interaction score (arbitrary units); higher = stronger binary interaction signal, active = hit call of the paper
Pis = conditions: MAPPIT configuration: N-N; pair source set: DPIM
PolZ2 = conditions: MAPPIT configuration: N-N; pair source set: Finley_Y2H
Prosalpha2 = conditions: pair source set: Lit-BM-16
Rpt2 = conditions: MAPPIT configuration: N-N
Rpt4 = conditions: MAPPIT configuration: N-N; pair source set: Lit-BM-16
Prosalpha4 = conditions: MAPPIT configuration: N-N; pair source set: Lit-BM-16
Prosbeta7 = conditions: pair source set: Lit-BM-16
Prosbeta2 = conditions: MAPPIT configuration: N-N; pair source set: Lit-BM-16
Prosbeta3 = conditions: MAPPIT configuration: N-C; pair source set: Lit-BM-16
Prp3 = conditions: MAPPIT configuration: N-N
Psi = conditions: MAPPIT configuration: N-N; pair source set: Lit-BM-16
Pten = conditions: MAPPIT configuration: N-N; pair source set: DPIM
Ptp61F = conditions: MAPPIT configuration: N-N; pair source set: Lit-BS-16
Pu = conditions: MAPPIT configuration: N-C; pair source set: screen_4
REPTOR-BP = conditions: MAPPIT configuration: N-N; pair source set: Curagen_high_conf
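Note: HEK293T cells with Epo stimulation, STAT-responsive firefly luciferase reporter, fold induction versus unstimulated cells divided by the larger fold induction of two negative controls lacking either bait or prey.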

B1: CG7601 (protein)
chain: MKVQDMDKCAPSSDWNVLYWVLGTVLMPVALPLAIINIWQRFQAQKFRNQLPGKVVLITGASSGLGESLAHVFYRAGCRVILAARRTQELERVKKDLLALDVDPAYPPTVLPLDLAELNSIPEFVTRVLAVYNQVDILINNGGISVRADVASTAVDVDLKVMVVNYFGSVALTKALLPSMVKRGSGHICFISSVQGKFAIPQRAAYSASKHAMQAFADSLRAEVANKNINVSCVSPGYIRTQLSLNALTGSGSSYGKVDETTAKGMSPDKLAERILQCILRKEPDIIVSDVQAKIAYYLRHLCPSLYFWIMAKRAVKLENAEKKST
B1 showed an MAPPIT interaction score (Pis) of 0.037.

B2: rtp (protein)
chain: MAMDDYDDDMSSVGVTTARIENQHQQHPHQQGQHGHHQQGQGQSQYSAGAVKVGGWRYEDASRYIGEWNQRGQKHGIGHLQFADGTRYDGQFQEGLSQGVGCLWFADGAKYEGEFHQGWFHGNGIFWRADGMKYEGEFRGGKIWGLGLLTFQDFTHGFPRNEGFFQDCRFMRRRRCPEVVQRAQKCALMARSQCEHPY
Binder B2 has an MAPPIT interaction score (PolZ2) of 0.217.

B3: Rpt6 (protein)
chain: MTVTNRMEIESAYHKGEGFRSYYIQKIEELQLVVAEKHQNLRRLQAQRNELNAKVRMLREELQLLQEQGSYVGEVVKPMDKKKVLVKVHPEGKFVVDLDKNIDINDVTPNCRVALRNESYTLHKILPNKVDPLVSLMMVEKVPDSTYEMVGGLDKQIKEIKEVIELPVKHPELFDALGIAQPKGVLLYGPPGTGKTLLARAVAHHTECTFIRVSGSELVQKFIGEGSRMVRELFVMAREHAPSIIFMDEIDSIGSSRIESGSGGDSEVQRTMLELLNQLDGFEATKNIKVIMATNRIDILDPALLRPGRIDRKIEFPPPNEEARLDILKIHSRKMNLTRGINLRKIAELMPGASGAEVKGVCTEAGMYALRERRVHVTQEDFEMAVAKVMQKDSEKNMSIKKLWK
B3 showed an MAPPIT interaction score (Prosalpha2; MAPPIT configuration: N-C) of 1.08, an MAPPIT interaction score (Prosalpha2; MAPPIT configuration: N-N) of 1.52 and an MAPPIT interaction score (Rpt2; pair source set: Finley_Y2H) of 2.59. It also gave an MAPPIT interaction score (Rpt2; pair source set: Lit-BM-16) of 2.59 and an MAPPIT interaction score (Rpt4) of -0.794.

B4: Prosbeta3 (protein)
chain: MSILAYNGGCVVAMRGKDCVAIATDHRFGIQAQTISTDFKKVFHIGPRMFLGLTGLQTDILTVRDRLMFRKNLYETRENREMCPKPFSAMMSSFLYEHRFGPYFIEPVVAGLDPKTMEPFICNMDLIGCPNAPDDFVVAGTCAEQLYGMCETLWKPDLEPDQLFEVIAQSIVNAFDRDAMSGWGATVYIIEKDKITERTLKTRMD
Work on B4 yielded an MAPPIT interaction score (Prosalpha2; MAPPIT configuration: N-N) of 1.33, an MAPPIT interaction score (Prosalpha4) of -0.232 and an MAPPIT interaction score (Prosbeta7; MAPPIT configuration: N-C) of 0.398. For the same binder, the MAPPIT interaction score (Prosbeta7; MAPPIT configuration: N-N) was 0.197.

B5: Prosbeta4 (protein)
chain: MLNNYNSLAQPMWQNGPAPGEFYNFTGGQTPVQQLPRELTTMGPYGTKHSTASSTTGTSVLGIRYDSGVMLAADTLVSYGSMARYQNIERVFKVNKNILLGGSGDFADIQSIKRNIDQKMIEDQCCDDNIEMKPKSLASWMTRVLYNRRSRMNPLYIDVVVGGVDNEGTPYLANVDLRGRSYEDYVVATGFARHLAVPLVREKKPKDRDFTAVEASELIRTCMEVLYYRDTRNISQYTVGVCSVNGCGVEGPFQVNENWTFAETIKGY
In the case of B5, the MAPPIT interaction score (Prosbeta2) is reported as 2.07.

B6: Prosalpha4 (protein)
chain: MSSRYDRAVTIFSPDGHLLQVEYAQEAVRKGSTAVGVRGANCVVLGVEKKSVAQLQEDRKVRKICMLDNHVVMAFAGLTADARIMINRAQVECQSHRLNVEDPVTLEYITRFIAQLKQKYTQSNGRRPFGISCLIGGFDADGSAHLFQTEPSGIFYEYKANATGRSAKVVREFFEKSYREEEVANEHGAVKLAIRALLEVAQSGQNNLEVAIMENGKPLKMLDTDVITDYVKIIEKEKEEELEKKKQKK
In the case of B6, the MAPPIT interaction score (Prosbeta3) is reported as 1.51.

B7: Mettl14 (protein)
chain: MSDVLKSSQERSRKRRLLLAQTLGLSSVDDLKKALGNAEDINSSRQLNSGGQREEEDGGASSSKKTPNEIIYRDSSTFLKGTQSSNPHNDYCQHFVDTGQRPQNFIRDVGLADRFEEYPKLRELIKLKDKLIQDTASAPMYLKADLKSLDVKTLGAKFDVILIEPPLEEYARAAPSVATVGGAPRVFWNWDDILNLDVGEIAAHRSFVFLWCGSSEGLDMGRNCLKKWGFRRCEDICWIRTNINKPGHSKQLEPKAVFQRTKEHCLMGIKGTVRRSTDGDFIHANVDIDLIISEEEEFGSFEKPIEIFHIIEHFCLGRRRLHLFGRDSSIRPGWLTVGPELTNSNFNSELYQTYFAEAPATGCTSRIELLRPKSPPPNSKVLRGRGRGFPRGRGRPR
Binder B7 has an MAPPIT interaction score (Prp3; pair source set: Curagen_high_conf) of 1.8.

B8: CG4709 (protein)
chain: MEEYEAQLLVVEQALENAADDAQRQDLLALKNNLQELLALTRESGDEAPIDELPQQGDNLDDELQRLKSELNDLEAAGSSQTALDEERQLADLRTKYTAMVGEKCSAPHEHSWGTCYHNALICGVDDEVVMNSEGVLDARLRVLFTNPTHREMLPCSYYLEGECRFDEAKCRFSHGALVTGSSIRKYNPPDFHKLSRSRPVFALLPDRLWHRGRVLCVNFVEQICRVRLDGQDHKERERDFKFEELYPLTTDQDEDDELSSEESNSSMNDNSSDEAESDMDDLEEARRARMVELSLFTFKPTERLGAWEEFTRGIGSKLMEKMGYIHGTGLGSDGRGIVTPVSAQILPQGRSLDACMELREAANGDKDYFSVERKLKRAQRRQRKADEKAYVRESQRVDVFTFLNDSVLGPGESTQQGEQVTKKAKTNELQQHSTKTLNVETVRIADEIRRKQRDMAKVKQSLDRNSGDAQLQKRLQVQMQSHKQELATLQAQERSLSKEQQTRKSKNKMFEF
B8 showed an MAPPIT interaction score (Prp3; pair source set: Lit-BM-16) of 2.3.

B9: snRNP-U1-70K (protein)
chain: MTQYLPPNLLALFAAREPIPFMPPVDKLPHEKKSRGYLGVAKFMADFEDPKDTPLPKTVETRQERLERRRREKAEQVAYKLEREIALWDPTEIKNATEDPFRTLFIARINYDTSESKLRREFEFYGPIKKIVLIHDQESGKPKGYAFIEYEHERDMHAAYKHADGKKIDSKRVLVDVERARTVKGWLPRRLGGGLGGTRRGGNDVNIKHSGREDNERERERYRLEREREDREGPGRGGGSNGLDARPGRGFGAERRRSRSRERRDRERDRGRGAVASNGRSRSRSRERRKRRAGSRERYDEFDRRDRRDRERERDRDREREKKKKRSKSRERESSRERRERKRERRDRERGTGSGGDVKERKPDFRDMDVIKIKEEPVDDGYPTFDYQNATIKREIDDEDEEKYRPPPAHHNMFSVPPPPILGRGNASTNPNPDNGQQSSGDPSWWRQ
With B9 the MAPPIT interaction score (Psi) was 0.25.

B10: mTerf3 (protein)
chain: MFCSALRNILRNSQNAAKNATITSQIRNLRGQQSVHHEVEVLTSPGITTKQNDKKTEPAECEGSKEVALDFRNREAHVPSFNLAAYVNNSSTLQQFLSLGVDLHSIERRKGLGDFVLKLDFEKNVKPYITFLVDQGVSPDDFGRMFTKNPLLFKEDLDDLQTRVNYLKSKRFSDEARQRILTQNPYWLMFSTRRVDRRLGYFQKEFKLSGHDLRLLATREPNAITYNMEHLRKSVFTLKEEMGFNAKELSDLVVRKPRLLMIPPDDLVERFSYIHQDMGLPHAQIVQCPELLASREFRLRERHEFLKLLGRAQYDPQKDLYISPKTIVEGNNFYFVRNVAKSDLETFDLFLKTR
B10 showed an MAPPIT interaction score (Pten) of -0.325.

B11: Cyp9f2 (protein)
chain: MLWEFFALFAIAAALFYRWASANNDFFKDRGIAYEKPVLYFGNMAGMFLRKRAMFDIVCDLYTKGGSKKFFGIFEQRQPLLMVRDPDLIKQITIKDFDHFINHRNVFATSSDDDPHDMSNLFGSSLFSMRDARWKDMRSTLSPAFTGSKMRQMFQLMNQVAKEAVDCLKQDDSRVQENELDMKDYCTRFTNDVIASTAFGLQVNSFKDRENTFYQMGKKLTTFTFLQSMKFMLFFALKGLNKILKVELFDRKSTQYFVRLVLDAMKYRQEHNIVRPDMINMLMEARGIIQTEKTKASAVREWSDRDIVAQCFVFFFAGFETSAVLMCFTAHELMENQDVQQRLYEEVQQVDQDLEGKELTYEAIMGMKYLDQVVNEVLRKWPAAIAVDRECNKDITFDVDGQKVEVKKGDVIWLPTCGFHRDPKYFENPMKFDPERFSDENKESIQPFTYFPFGLGQRNCIGSRFALLEAKAVIYYLLKDYRFAPAKKSCIPLELITSGFQLSPKGGFWIKLVQRN
In the case of B11, the MAPPIT interaction score (Ptp61F) is reported as -0.452.

B12: Pu (protein)
chain: MSFTRQLSEMSASELNDAIDDTNFPQAHILSRGRNNSVCSTSSTSGTSSLADRQQNQAEEATAIAGTPVEEVAPAPALVPLAGNQRPRLILKTNGSSPDSDGTQPKTPLTPRTSTTPGHEKCTFHHDLELDHKPPTREALLPDMARSYRLLLGGLGENPDRQGLIKTPERAAKAMLYFTKGYDQSLEDVLNGAVFDEDHDEMVVVKDIEMFSMCEHHLVPFYGKVSIGYLPCNKILGLSKLARIVEIFSRRLQVQERLTKQIAVAVTQAVQPAGVAVVVEGVHMCMVMRGVQKINSKTVTSTMLGVFRDDPKTREEFLNLVNSK
With B12 the MAPPIT interaction score (Pu) was 5.06 (active).

B13: REPTOR (protein)
chain: MTENQLYPMSSEFFDTGSNSSSNTLKYDLYSLGSTVVGAALPTLTINTGYGSSSSNNNNTNNNNNNSSSHSSSSNCSTSTTNTCNVMLSTTAITIPRSSNHNQIHHHPYQQSDLQTPRHHPSPLHTLPSMTHQQNQLQQQQQQQHHNQQQQLQQSHLALGELSDFGLDALDAASLSPTLLQDVSLSAVSPLSTTLYNGNTSGAGSSNGIGSGSGGYFTPDMSHSLSLNVVSEQVLLQEATTPNELLYEMTPNSNAMWSDISSAIIHTKHEPFSLDDDYIFPNDKAEIQAADLSDLNGGDFLDVIGNIEDFLPQTAVTQSVNFLLSPQAQGQDALVAPPMELLQQQQQNHQQLQVGSLPQLQTLLTLSQQQQSNSSSTSPYEIYHSTPQKPQQQQLSASFSPGSQASQSPLTPPPPPHANRPQYQMVKSRNMQELIKKGFPMSSPPERSILSQSAALSPGGSSGFGSSASGNSTTTSNQTSGSAVRKSFGYQSAVENSQLSRLSSSAPTHLGLEHIWMRREPRQHLLSTGSLAEAESFSSLSTGSVLSPDGIDFSQDDEDDNSSENSDNYDDCSSDNGLSEDEDETRTSTPNHLSSSKGKERFFWQYNVQAKGPKGKRLVFQSKLEDPHVLNEVTDPVFSPTCSVRGIKVYKHSGKARKGDGNDLTPNARKLHNIGKELDKLSRTINDMTPVSELPFNVRPKSRKEKNKLASRACRLKKKAQHEANKIKLFGLEIEHSEFNVKAVEISYNPSIFVL
B13 was tested, and the MAPPIT interaction score (REPTOR-BP) was 0.721.

From the supplement of paper PMC10105736
